The whole screen tested about 5,500 compounds, of which about 2,000 (36%) were called active. Another 18% or so got no clear call; they are omitted. No stated cut-off is given here; in the data, active means normalized growth mostly below about 0.91 (no sharp cut-off); inconclusive means no clear call, values can overlap the other calls; inactive means mostly above about 0.92. The list shows a part of the results.
Assay: chemical genetic growth profiling, strain panel (AID 1159580);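 further: tested at 20 µM; growth read once vehicle control cultures reached saturation at 30 °C; 1 = growth at the plate median or of vehicle wells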
Conditions: S. cerevisiae deletion strains, growth OD
[1] = locus YAL021C, strain ccr4, stronger effect = lower value
[2] = locus YAL026C, strain drs2, stronger effect = lower value
[3] = locus YAL030W, strain snc1, stronger effect = lower value
[4] = locus YBL061C, strain skt5, stronger effect = lower value
[5] = locus YBR009C, strain hhf1, stronger effect = lower value
[6] = locus YBR023C, strain chs3, stronger effect = lower value
[7] = locus YBR171W, strain sec66, stronger effect = lower value
[8] = locus YBR231C, strain swc5, stronger effect = lower value
[9] = locus YBR279W, strain paf1, stronger effect = lower value
[10] = locus YCL011C, strain gbp2, stronger effect = lower value
[11] = locus YCL016C, strain dcc1, stronger effect = lower value
[12] = locus YCL069W, strain vba3, stronger effect = lower value
[13] = locus YCR088W, strain abp1, stronger effect = lower value
[14] = locus YDL005C, strain med2, stronger effect = lower value
[15] = locus YDL040C, strain nat1, stronger effect = lower value
[16] = locus YDR001C, strain nth1, stronger effect = lower value
[17] = locus YDR069C, strain doa4, stronger effect = lower value
[18] = locus YDR137W, strain rgp1, stronger effect = lower value
[19] = locus YDR159W, strain sac3, stronger effect = lower value
[20] = locus YDR297W, strain sur2, stronger effect = lower value
[21] = locus YDR334W, strain swr1, stronger effect = lower value
[22] = locus YDR335W, strain msn5, stronger effect = lower value
[23] = locus YDR392W, strain spt3, stronger effect = lower value
[24] = locus YEL003W, strain gim4, stronger effect = lower value
[25] = locus YEL037C, strain rad23, stronger effect = lower value
[26] = locus YEL061C, strain CIN8 (second series), stronger effect = lower value
[27] = locus YER015W, strain faa2, stronger effect = lower value
[28] = locus YER016W, strain bim1, stronger effect = lower value
[29] = locus YER111C, strain swi4, stronger effect = lower value
[30] = locus YER155C, strain BEM2 (second series), stronger effect = lower value
[31] = locus YFR010W, strain ubp6, stronger effect = lower value
[32] = locus YGL167C, strain pmr1, stronger effect = lower value
[33] = locus YGL173C, strain kem1, stronger effect = lower value
[34] = locus YGL227W, strain vid30, stronger effect = lower value
[35] = locus YGL240W, strain doc1, stronger effect = lower value
[36] = locus YGL253W, strain hxk2, stronger effect = lower value
[37] = locus YHR013C, strain ard1, stronger effect = lower value
[38] = locus YHR027C, strain rpn1, stronger effect = lower value
[39] = locus YHR030C, strain SLT2, stronger effect = lower value
[40] = locus YHR079C, strain IRE1, stronger effect = lower value
[41] = locus YHR142W, strain chs7, stronger effect = lower value
[42] = locus YJL092W, strain hpr5, stronger effect = lower value
[43] = locus YJL095W, strain BCK1 (second series), stronger effect = lower value
[44] = locus YJL095W, strain BCK1, stronger effect = lower value
[45] = locus YJL115W, strain asf1, stronger effect = lower value
[46] = locus YJL129C, strain trk1, stronger effect = lower value
[47] = locus YJL154C, strain vps35, stronger effect = lower value
[48] = locus YJL164C, strain tpk1, stronger effect = lower value
[49] = locus YJL166W, strain qcr8, stronger effect = lower value
[50] = locus YJR066W, strain TOR1, stronger effect = lower value
[51] = locus YKL160W, strain elf1, stronger effect = lower value
[52] = locus YKR026C, strain gcn3, stronger effect = lower value
[53] = locus YKR091W, strain srl3, stronger effect = lower value
[54] = locus YLL001W, strain dnm1, stronger effect = lower value
[55] = locus YLL026W, stronger effect = lower value
[56] = locus YLL041C, strain sdh2, stronger effect = lower value
[57] = locus YLR027C, strain aat2, stronger effect = lower value
[58] = locus YLR113W, strain HOG1, stronger effect = lower value
[59] = locus YLR221C, strain rsa3, stronger effect = lower value
[60] = locus YLR258W, strain gsy2, stronger effect = lower value
[61] = locus YLR262C, strain YPT6 (second series), stronger effect = lower value
[62] = locus YLR320W, strain mms22, stronger effect = lower value
[63] = locus YLR342W, strain FKS1, stronger effect = lower value
[64] = locus YLR357W, strain rsc2, stronger effect = lower value
[65] = locus YLR370C, strain arc18, stronger effect = lower value
[66] = locus YLR384C, strain iki3, stronger effect = lower value
[67] = locus YML120C, strain ndi1, stronger effect = lower value
[68] = locus YMR058W, strain fet3, stronger effect = lower value
[69] = locus YMR125W, strain sto1, stronger effect = lower value
[70] = locus YMR129W, stronger effect = lower value
[71] = locus YMR205C, strain PFK2, stronger effect = lower value
[72] = locus YMR231W, strain pep5, stronger effect = lower value
[73] = locus YNL071W, strain lat1, stronger effect = lower value
[74] = locus YNL183C, strain NPR1, stronger effect = lower value
[75] = locus YNL209W, strain ssb2, stronger effect = lower value
[76] = locus YNL248C, strain rpa49, stronger effect = lower value
[77] = locus YNL322C, strain KRE1 (second series), stronger effect = lower value
[78] = locus YNR049C, strain mso1, stronger effect = lower value
[79] = locus YOR001W, strain rrp6, stronger effect = lower value
[80] = locus YOR070C, strain gyp1, stronger effect = lower value
[81] = locus YOR080W, strain dia2, stronger effect = lower value
[82] = locus YOR083W, strain WHI5, stronger effect = lower value
[83] = locus YOR106W, strain vam3, stronger effect = lower value
[84] = locus YOR231W, strain MKK1, stronger effect = lower value
[85] = locus YOR265W, strain rbl2, stronger effect = lower value
[86] = locus YOR270C, strain vph1, stronger effect = lower value
[87] = locus YOR290C, strain snf2, stronger effect = lower value
[88] = locus YPL051W, strain arl3, stronger effect = lower value
[89] = locus YPL078C, strain atp4, stronger effect = lower value
[90] = locus YPL106C, strain sse1, stronger effect = lower value
[91] = locus YPL240C, strain hsp82, stronger effect = lower value
[92] = locus YPL256C, strain CLN2, stronger effect = lower value

Measured: normalized growth

Nc1ncn[nH]1
inactive: [1] 0.986 | [2] 1.02 | [3] 1.02 | [4] 1.02 | [5] 1.04 | [6] 1.02 | [7] 1.02 | [8] 1.02 | [9] 1.02 | [10] 1.02 | [11] 1.02 | locus YCL061C, strain MRC1, stronger effect = lower value 1.02 | [12] 1.02 | [13] 1.02 | [14] 1.02 | [15] 1.02 | [16] 1.02 | [17] 1.03 | [18] 1 | [19] 1.05 | locus YDR195W, strain ref2 1.01 | [20] 1.01 | [21] 1.02 | [22] 1.02 | [23] 0.966 | [24] 1.02 | [25] 1.02 | [26] 1.01 | [27] 1.02 | [28] 1.03 | [29] 1.02 | [30] 1.04 | [31] 1.02 | [32] 1.02 | [33] 1.02 | [34] 1.02 | [35] 1.05 | [36] 1.01 | [37] 1.01 | [38] 1.02 | [39] 0.995 | [40] 1 | [41] 0.97 | [42] 1.02 | [43] 1.02 | [44] 0.967 | [45] 1.02 | [46] 1 | [47] 1.02 | [48] 1 | [49] 1.01 | locus YJL187C, strain SWE1, stronger effect = lower value 1.02 | [50] 0.923 | [51] 0.974 | [52] 1.01 | [53] 1.02 | [54] 1.03 | [55] 1.01 | [56] 1.02 | [57] 1.01 | [58] 0.985 | [59] 0.995 | [60] 1.03 | [61] 1 | [62] 1.03 | [63] 1.01 | [64] 1.06 | [65] 1.01 | [66] 1 | [67] 0.997 | [68] 1.02 | [69] 1.05 | [70] 1.01 | [71] 1.05 | [72] 1.02 | [73] 1.01 | [74] 0.933 | [75] 1.01 | [76] 0.985 | [77] 1 | [78] 1.02 | [79] 1 | [80] 1.03 | [81] 1.02 | [82] 0.979 | [83] 0.987 | [84] 0.988 | [85] 1.01 | [86] 1.02 | [87] 0.982 | [88] 0.988 | [89] 0.982 | [90] 1.05 | [91] 1.02 | [92] 0.96

O=C(O)[C@@H]1CCN1
inactive: locus YAL040C, strain CLN3, stronger effect = lower value 1.01 | locus YDR363W, strain ESC2, stronger effect = lower value 0.998 | locus YER002W, strain NOP16, stronger effect = lower value 0.998 | locus YGR078C, strain PAC10, stronger effect = lower value 1.01 | locus YGR229C, strain SMI1, stronger effect = lower value 0.984 | locus YMR263W, strain SAP30, stronger effect = lower value 0.998 | locus YMR307W, strain GAS1, stronger effect = lower value 0.992 | locus YNL153C, strain GIM3, stronger effect = lower value 0.996 | locus YNL175C, strain NOP13, stronger effect = lower value 1.01 | locus YNL197C, strain WHI3, stronger effect = lower value 1.02 | locus YNL224C, strain SQS1, stronger effect = lower value 0.963 | locus YOR083W, strain WHI5 (second series), stronger effect = lower value 1 | locus YPL055C, strain LGE1, stronger effect = lower value 0.996 | locus YPL241C, strain CIN2, stronger effect = lower value 1.01

CCOC(=O)n1ccn(C)c1=S
inactive: [1] 0.987 | [2] 0.996 | [3] 0.994 | [4] 1.01 | [5] 0.946 | [6] 1.01 | [7] 0.98 | [8] 0.984 | [9] 1 | [10] 0.997 | [11] 1.03 | [12] 0.984 | [13] 0.99 | [14] 0.99 | [15] 0.985 | [16] 0.982 | [17] 0.994 | [18] 0.96 | [19] 0.881 | locus YDR195W, strain ref2 0.976 | [20] 1 | [21] 0.961 | [22] 1.01 | [23] 0.939 | [24] 0.972 | [25] 0.974 | [26] 0.966 | [27] 0.982 | [28] 1.06 | [29] 0.994 | [30] 0.961 | [31] 0.955 | [32] 0.97 | [33] 0.975 | [34] 0.985 | [35] 0.995 | [36] 0.998 | [37] 1.02 | [38] 0.997 | [39] 1.02 | [40] 1.01 | [41] 1.01 | [42] 0.987 | [43] 0.99 | [44] 1.01 | [45] 0.963 | [46] 0.974 | [47] 0.977 | [48] 0.979 | [49] 0.986 | [50] 0.988 | [51] 1.04 | [52] 0.97 | [53] 0.99 | [54] 0.951 | [55] 0.986 | [56] 0.988 | [57] 0.999 | [58] 0.999 | [59] 0.967 | [60] 1 | [61] 0.929 | [62] 0.931 | [63] 1.01 | [64] 0.99 | [65] 0.998 | [66] 0.981 | [67] 0.974 | [68] 0.991 | [69] 0.971 | [70] 0.979 | [71] 0.983 | [72] 0.988 | [73] 0.98 | [74] 0.971 | [75] 0.985 | [76] 1.04 | [77] 1.01 | [78] 0.999 | [79] 0.949 | [80] 1.01 | [81] 0.998 | [82] 1.01 | [83] 1.02 | [84] 1.02 | [85] 0.988 | [86] 1.02 | [87] 1.05 | [88] 1.06 | [89] 1.05 | [90] 1.04 | [91] 0.994 | [92] 0.98
